Usually AC50 stands for the concentration giving half of the maximal activity seen.

Calls of active or inactive are those of the source. The calls were made as follows: active = hit-call score of the fitted dose curve at least 0.9, where 1 is the maximum; inactive = score below 0.9.

Read-out in this assay: Monokine induced gamma interferon (MIG), CXCL9 (gene 4283)
Briefly: BSK_3C_MIG: BioMAP Diversity Plus: 3C Assay for Monokine induced gamma interferon (MIG) Biomarker Activity (AID 2283021).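 As to AC50: MIG protein level measured by immunoassay in the treated endothelial cultures.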 The note with it: primary human endothelial cells (HUVEC); actives raise or lower the signal. As for the experimental part:
BSK_3C is a cell-based, multiplexed-readout assay that uses umbilical vein endothelium, a human vascular primary cell, with measurements taken at 24 hours after chemical dosing in a 96-well plate.BSK_3C_MIG is an assay component measured in the BSK_3C assay. It measures MIG antibody related to regulation of gene expression using ELISA technology.Data from the assay component BSK_3C_MIG was analyzed into 1 assay endpoint. This assay endpoint, BSK_3C_MIG, was analyzed with bidirectional fitting relative to DMSO as the negative control and baseline of activity. Using a type of binding reporter, gain or loss-of-signal activity can be used to understand changes in the signaling as they relate to the gene CXCL9. Furthermore, this assay endpoint can be referred to as a primary readout, because this assay has produced multiple assay endpoints where this one serves a signaling function. To generalize the intended target to other relatable targets, this assay endpoint is annotated to the cytokine intended target family, where the subfamily is chemotactic factor.
The levels of cell surface (or secreted, indicated by the prefix "s") biomarker endpoints were measured by ELISA. Overt cytotoxicity to cells in confluent adherent cultures (all systems other than the BT system) was assessed by measuring total protein levels using sulforhodamine B (SRB) staining in parallel cultures at the time of biomarker measurements, indicated as SRB endpoints. For proliferation assays for adherent cell types, individual cell types are cultured at sub-confluence and relative cell numbers quantified by SRB staining at time points optimized for each system (48 h: 3C and CASM3C systems; 72 h: BT and HDF3CGF systems; 96 h: SAg system). SRB was performed by staining cells with 0.1% SRB after fixation with 10% TCA and reading wells at 560 nm.Viability and proliferation of PBMC (T cells) was quantified by Alamar Blue reduction for the SAg and BT systems. For PBMC viability (referred to as PBMC Cytotoxicity within the assay endpoint names), cells were plated (75,000/well in a 96-well plate) and then chemical samples added for 1 h before addition of activators, SEB and TSST-1 (20 ng/mL final concentration each). Cells were incubated for 90 h. Then, Alamar Blue (20 uL/well) (Invitrogen, Cat DAL1100) was added for 6 h, and the plates were read with a fluorescence microplate reader at 546/580 nm (excitation/emission). For PBMC proliferation, cells were plated and activated as above but incubated for only 16 h prior to addition of Alamar Blue. Plates were read after 6 h.
With `CN(CCOc1ccc(CC2SC(=O)NC2=O)cc1)c1ccccn1` (stereo not given), the outcome was inactive.

`CC1COc2ccccc2N1C(=O)C(Cl)Cl` (stereo not given): the result was inactive.

As to `O=C(O)c1cn(C2CC2)c2cc(N3CCNCC3)c(F)cc2c1=O`, the outcome was inactive.

In the case of `COc1cc(C=O)ccc1OC(=O)C(C)C`, the outcome was inactive.

As for `CC(=O)[C@H]1CC[C@H]2[C@@H]3CC=C4C[C@@H](O)CC[C@]4(C)[C@H]3CC[C@]12C`, the outcome was inactive.

Turning to `C#C[C@]1(O)CC[C@H]2[C@@H]3CCC4=Cc5oncc5C[C@]4(C)[C@H]3CC[C@@]21C`, the result was inactive.

With `Cc1ccc(O)c(C(C)(C)C)c1`, the result was inactive.

With `CCCCC(CC)COCCC#N` (stereo not given), the result was inactive.

With `CCc1c(C)cc(N)c(CC)c1N`, the outcome was inactive.

Take `CC(C)(COC(=O)c1ccccc1)COC(=O)c1ccccc1`: the outcome was inactive.

Regarding `CCCCCCCCCCCCCCCCCC(=O)OCC(CC)CCCC` (stereo not given), the outcome was inactive.

Take `O=C1OC2(c3cc(Br)c(O)c(Br)c3Oc3c2cc(Br)c(O)c3Br)c2c(Cl)c(Cl)c(Cl)c(Cl)c21`: the AC50 was 16.3 µM (active).

`O=P(c1ccccc1)(c1ccccc1)c1ccccc1`: the result was inactive.

For the compound `CC(C)c1ccc(C(C)C)cc1`, the outcome was inactive.

Regarding `O=C1CCCCCCCCCCCCCCO1`, the result was inactive.

Turning to `C=C[Si](OCC)(OCC)OCC`, the outcome was inactive.

In the case of `CCCCC/C=C/C=C/C=O`, the AC50 was 36.5 µM (active).

As to `O=C=NC1CCC(CC2CCC(N=C=O)CC2)CC1` (stereo not given), the result was inactive.

With `Nc1cc([N+](=O)[O-])ccc1Cl`, the result was inactive.

Regarding `O=[N+]([O-])c1cc(C(F)(F)F)ccc1Cl`, the outcome was inactive.

`c1ccc2sc(SN(C3CCCCC3)C3CCCCC3)nc2c1`: the result was inactive.

For the compound `OC[C@H]1O[C@H](O[C@]2(CCl)O[C@H](CCl)[C@@H](O)[C@@H]2O)[C@H](O)[C@@H](O)[C@H]1Cl`, the result was inactive.

As to `BrC1CCC(Br)C(Br)CCC(Br)C(Br)CCC1Br` (stereo not given), the result was inactive.

In the case of `CCn1c2ccccc2c2cc(N)ccc21`, the result was inactive.

As for `c1ccc2c(c1)c1cccc3ccc4cccc2c4c31`, the result was inactive.

As to `Cc1cc(C2(c3cc(C)c(O)cc3C)OS(=O)(=O)c3ccccc32)c(C)cc1O`, the result was inactive.

Consider `CC(=O)Nc1ccccc1O`, for which the result was inactive.

For the compound `CC(=O)/C=C/C1=C(C)CCCC1(C)C`, the result was inactive.

Consider `C[C@H]1C[C@@H]2[C@H]([C@@H](O)C[C@@]3(C)[C@H]2CC[C@]3(O)C(=O)CO)[C@@]2(C)C=CC(=O)C=C12`, for which the outcome was inactive.

Consider `CC[Si](OC(C)=O)(OC(C)=O)OC(C)=O`, for which the outcome was inactive.

Consider `O=C(O)c1ccc([N+](=O)[O-])cc1`, for which the outcome was inactive.

In the case of `CC(=O)O[C@]1(C(C)=O)CC[C@H]2[C@@H]3C[C@H](C)C4=CC(=O)CC[C@]4(C)[C@H]3CC[C@@]21C`, the result was inactive.

In the case of `C=C(C)C(=O)O[C@H]1C[C@@H]2CC[C@@]1(C)C2(C)C`, the concentration at half-maximal activity (AC50) is 34.7 µM (active).

Consider `C=CCOC(=O)CCC1CCCCC1`, for which the result was inactive.

In the case of `CC(C)Oc1ccccc1O`, the result was inactive.

With `O=C(O)C[C@H](O)C[C@H](O)/C=C/c1c(C2CC2)nc2ccccc2c1-c1ccc(F)cc1`, the result was inactive.

For the compound `CC1CCC(C(C)CS)CC1S` (stereo not given), the AC50 is 36.9 µM (active).

Turning to `CCCCCCCCC=O`, the outcome was inactive.

Consider `CCCCCCCCCC=O`, for which the result was inactive.

For the compound `O=C(O)c1cn(-c2ccc(F)cc2)c2cc(N3CCNCC3)c(F)cc2c1=O`, the outcome was inactive.

The record behind these values is PubChem BioAssay (EPA / NIEHS).
